Results filed as inconclusive are left out. Active and inactive are the calls of the source. How the source made its calls: active means hit-call score of the fitted dose curve at least 0.9, where 1 is the maximum; inconclusive means response in the unintended direction; inactive means score below 0.9.

Chain of human Esterase Plasma (ES), BCHE (gene 590) (P06276 whole entry, looked up): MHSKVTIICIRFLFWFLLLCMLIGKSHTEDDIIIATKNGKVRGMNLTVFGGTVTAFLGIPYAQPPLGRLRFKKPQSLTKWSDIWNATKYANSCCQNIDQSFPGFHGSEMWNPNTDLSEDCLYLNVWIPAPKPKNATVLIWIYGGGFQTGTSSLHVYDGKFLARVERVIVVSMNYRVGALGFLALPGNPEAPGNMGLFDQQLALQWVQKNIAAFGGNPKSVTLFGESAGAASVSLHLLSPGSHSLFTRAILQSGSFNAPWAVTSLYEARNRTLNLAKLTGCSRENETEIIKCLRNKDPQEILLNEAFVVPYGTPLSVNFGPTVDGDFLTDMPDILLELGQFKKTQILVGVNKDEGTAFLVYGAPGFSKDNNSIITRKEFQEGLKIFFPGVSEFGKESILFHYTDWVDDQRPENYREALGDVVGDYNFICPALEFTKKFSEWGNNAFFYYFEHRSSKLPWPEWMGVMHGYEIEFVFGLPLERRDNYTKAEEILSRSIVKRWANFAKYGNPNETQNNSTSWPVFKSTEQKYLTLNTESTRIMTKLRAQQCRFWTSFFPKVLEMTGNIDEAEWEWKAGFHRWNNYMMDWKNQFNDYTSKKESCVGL

The assay has as its target human Esterase Plasma (ES), BCHE (gene 590) (UniProt P06276). Kind of assay: NVS_ENZ_hES: NovaScreen (NVS) Enzymatic Assay for human Esterase Plasma (ES) (AID 2283157). Here is the method:
NVS_ENZ_hES is a biochemical, single-readout assay that uses extracted gene-proteins from Human plasma in a cell-free assay. Measurements were taken 0.25 hour after chemical dosing in a 96-well plate.NVS_ENZ_hES is one of one assay component(s) measured or calculated from the NVS_ENZ_hES assay. It is designed to make measurements of enzyme activity, a form of enzyme reporter, as detected with absorbance signals by Colorimetric technology.Data from the assay component NVS_ENZ_hES was analyzed into 1 assay endpoint. This assay endpoint, NVS_ENZ_hES, was analyzed in the positive analysis fitting direction relative to DMSO as the negative control and baseline of activity. Using a type of enzyme reporter, loss-of-signal activity can be used to understand changes in the enzymatic activity as they relate to the gene BCHE. Furthermore, this assay endpoint can be referred to as a primary readout, because this assay has produced multiple assay endpoints where this one serves a enzymatic activity function. To generalize the intended target to other relatable targets, this assay endpoint is annotated to the esterase intended target family, where the subfamily is pseudocholinesterase.
Binding assays used specific radioligands (tritiated, iodinated) with non-radioactive competitive displacement ligands in agonist or antagonist protocols (as indicated) and various reference compounds and inhibitors to titrate specific binding to receptors and transporters. Most enzyme assays (CYPs, kinases, phosphatases, proteases, HDACs) used recombinant protein and specific substrates (fluorescence mostly, some colorimetric and radioactive) and inhibitors, followed by a biochemical separation of substrate and product. All assays for the biochemical HTS were initially run in duplicate at a single concentration (10 uM for CYP450 assays and 25 uM for all others). Assay-chemical combinations meeting a pre-defined threshold (e.g., 30% inhibition and other criteria defined below) were then run in singleton concentration-response format with maximum concentration of 20 uM for CYPs and 50 uM for all others. Each assay was run with positive and negative controls, and concurrent controls on every plate. The follow-up (secondary) screen tested active chemical-pairs in concentration series, as well as a few additional assays not tested in the primary screen, some selected negative inactives, and several cases re-run in the concentration series for confirmatory purposes.
For the compound `CC(C)(C)c1cc(O)c(C(C)(C)C)cc1O`, the outcome was inactive. Turning to `Nc1ccccc1N`, the AC50 was 17.6 µM (active). Take `CCOC(=O)C(C)(C)Oc1ccc(Cl)cc1`: the compound was classed as inactive. Take `NCC1(Cc2noc(=O)[nH]2)CCCCC1`: the call was inactive. For the compound `CN1CCN(Cc2cc(-c3ccc4[nH]c(=O)oc4c3)co2)[C@@H](c2ccc(F)cc2)C1`, the AC50 is 9.48 µM (active). Take `CCCCC(CC)COC(=O)CC(C(=O)OCC(CC)CCCC)S(=O)(=O)O` (stereo not drawn): the compound was classed as inactive. The same measure, in the same setting: the value for `COCCOC[C@H](CC1(C(=O)NC2CCC(C(=O)O)CC2)CCCC1)C(=O)Oc1ccc2c(c1)CCC2` (stereo partly drawn) was “inactive”; that for `Cc1cccc([N+](=O)[O-])c1C` was “inactive”. Same read-out and setting: next, `Cc1cc(=O)[nH]c(=S)[nH]1`: “inactive”; `Nc1nc(N)c2nc(CNc3ccc(C(=O)N[C@@H](CCC(=O)O)C(=O)O)cc3)cnc2n1`: “inactive”. For `NC(=O)Cn1c(=O)cc(CCN2CCN(c3nccc4sccc34)CC2)c2ccc(F)cc21`, the AC50 was 13 µM (active). With `FC(F)(F)C(F)(F)C(F)(F)C(F)(F)C(F)(F)C(F)(F)CCI`, the result was inactive. Still for that read-out and setting: the value for `Cc1ccc(C(C)C)c(O)c1` was “inactive”.

(Values after PubChem BioAssay (EPA / NIEHS).)
